Values joined by “and” are separate entries in the source; they are usually repeats but may differ in a detail not shown here. Identical values can stand only once. Counter-ions that a name gives are not always drawn. Among all 5,800 compounds or so, about 620 (11%) showed activity. Shown is part of a subset that was picked to be rich in actives. Values without a mark were called inactive.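 The calls were made as follows: active = score above a cut-off or among the top three wells of a plate; in these data no inactive exceeds 0.85.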
System: primary human hepatic stellate cells (donor 1)
Assay: scaled lipid accumulation score (0 = DMSO-like, 1 = nortriptyline-like); higher = stronger HSC inactivation (lipid re-accumulation), active = hit call of the paper
Settings: 48 h
[1] = library stock concentration: 1 mM
[2] = library stock concentration: 3.33 mM
[3] = library stock concentration: 10 mM
[4] = library stock concentration: 80 uM
[5] = library stock concentration: 400 uM
[6] = library stock concentration: 2 mM
[7] = library stock concentration: 6.8 mM

CCCCC[C@H](O)/C=C/[C@@H]1[C@H]2C/C=C\CCCC(=O)O[C@H]2C[C@H]1O [Prostaglandin F2.alpha. 1,9-lactone]
scaled lipid accumulation score [1]: ≤ 0

CCN(CCO)CCCOc1ccc2c(Nc3cc(CC(=O)Nc4cccc(F)c4)[nH]n3)ncnc2c1 [Barasertib (AZD1152-HQPA)]
scaled lipid accumulation score [2]: ≤ 0
scaled lipid accumulation score [3]: ≤ 0

COc1ccc(Cl)cc1NC(=O)Nc1cc(C)nc2ccccc12 [listing 1 of 2 here]
scaled lipid accumulation score [3]: 1.1 (active)

COc1ccc(Cl)cc1NC(=O)Nc1cc(C)nc2ccccc12 [IGF-1R Inhibitor II]
scaled lipid accumulation score [2]: 0.188

CCn1cc(NC(=S)Nc2cc(Cl)ccc2OC)c(C(N)=O)n1
scaled lipid accumulation score [2]: ≤ -0.009
scaled lipid accumulation score [3]: 0.111

COc1ccc(Cl)cc1NC(=O)Nc1cc(C)nc2ccccc12 [listing 2 of 2 here]
scaled lipid accumulation score [2]: 0.097
scaled lipid accumulation score [3]: 0.391

O=C(CCSCc1ccco1)NNC(=O)N1Cc2ccccc2Oc2ccc(Cl)cc21
scaled lipid accumulation score [3]: ≤ 0

CC1CCN=C(N)S1 (stereo not given) [AMT hydrochloride]
scaled lipid accumulation score [3]: 0.018

CC1CCN=C(N)S1 (stereo not given)
scaled lipid accumulation score [3]: ≤ 0

O=C(c1cncc(Br)c1)N1CCC(N2CCCC2)CC1
scaled lipid accumulation score [4]: ≤ 0
scaled lipid accumulation score [5]: ≤ 0
scaled lipid accumulation score [6]: ≤ 0
scaled lipid accumulation score [2]: ≤ -0.009
scaled lipid accumulation score [3]: ≤ 0

O=C(c1ccc(Nc2nccc(-c3cc4ccccc4s3)n2)cc1)N1CCC(N2CCCC2)CC1 [IKK-16 (IKK Inhibitor VII)] [listing 1 of 2 here]
scaled lipid accumulation score [3]: 0.246

O=C(c1ccc(Nc2nccc(-c3cc4ccccc4s3)n2)cc1)N1CCC(N2CCCC2)CC1 [IKK Inhibitor VII]
scaled lipid accumulation score [2]: 1.06 (active)

O=C(c1ccc(Nc2nccc(-c3cc4ccccc4s3)n2)cc1)N1CCC(N2CCCC2)CC1 [IKK-16 (IKK Inhibitor VII)] [listing 2 of 2 here]
scaled lipid accumulation score [2]: 1.04 (active)

O=C(c1ccc(C(=O)N2CCC(N3CCCC3)CC2)c(Nc2ccccc2)c1)N1CCC(N2CCCC2)CC1
scaled lipid accumulation score [4]: ≤ 0
scaled lipid accumulation score [5]: ≤ 0
scaled lipid accumulation score [6]: ≤ 0
scaled lipid accumulation score [2]: ≤ 0
scaled lipid accumulation score [3]: 0.002 and ≤ 0

O=C(c1ccc(Nc2nccc(-c3cc4ccccc4s3)n2)cc1)N1CCC(N2CCCC2)CC1
scaled lipid accumulation score [3]: 0.18

O=C(Cc1cccs1)N[C@@H]1C(=O)N2C(C(=O)[O-])=C(C[n+]3ccccc3)CS[C@H]12 [Cephaloridine]
scaled lipid accumulation score [3]: ≤ 0

COc1ccc2cc([C@H](C)CO)ccc2c1 [Naproxol]
scaled lipid accumulation score (library stock concentration: 9.2 mM): ≤ 0
scaled lipid accumulation score [3]: 0.031

O=c1cc(CN2CCOCC2)occ1OCCCCCSc1ccnc2cc(C(F)(F)F)ccc12
scaled lipid accumulation score [2]: ≤ -0.009
scaled lipid accumulation score [3]: 0.475

CCCCC[C@H](O)/C=C/[C@H]1[C@H](O)CC(=O)[C@@H]1C/C=C/CCCC(=O)O [5-trans Prostaglandin E2]
scaled lipid accumulation score [1]: ≤ 0

COC(=O)Nc1nc2cc(C(=O)c3ccccc3)ccc2[nH]1 [Mebendazole]
scaled lipid accumulation score: ≤ 0
scaled lipid accumulation score [7]: 0.082
scaled lipid accumulation score [3]: 0.402 and 0.071

COC(=O)Nc1nc2cc(C(=O)c3cccs3)ccc2[nH]1 [Nocodazole] [listing 1 of 2 here]
scaled lipid accumulation score [2]: 0.021
scaled lipid accumulation score (library stock concentration: 6.6 mM): 0.262

COC(=O)Nc1nc2cc(C(=O)c3cccs3)ccc2[nH]1 [Nocodazole] [listing 2 of 2 here]
scaled lipid accumulation score: 0.883 (active)

COC(=O)Nc1nc2cc(C(=O)c3ccccc3)ccc2[nH]1 [Mebendazol]
scaled lipid accumulation score [7]: 0.097

CCCNS(=O)(=O)Nc1ncnc(OCCOc2ncc(Br)cn2)c1-c1ccc(Br)cc1 [Macitentan]
scaled lipid accumulation score [2]: ≤ -0.009
scaled lipid accumulation score [3]: ≤ 0

CCCCCCCCCCCCC/C=C/[C@@H](O)[C@H](CO)N(C)C [N,N-Dimethylsphingosine] [listing 1 of 2 here]
scaled lipid accumulation score [1]: 0.185

CCCCCCCCCCCCC/C=C/[C@@H](O)[C@H](CO)N(C)C [N,N-Dimethylsphingosine] [listing 2 of 2 here]
scaled lipid accumulation score [1]: 0.965 (active)

CCCCCCCCCCCCC/C=C/[C@@H](O)[C@@H](N)CO [Sphingosine]
scaled lipid accumulation score [1]: ≤ -0.021

Nc1nc(NCC2CCC(CNS(=O)(=O)c3cccc4ccccc34)CC2)nc2ccccc12 (stereo not given)
scaled lipid accumulation score [3]: 0.415

O=C(/C=C/c1ccc(/C=C/C(=O)Nc2ccc(C3=NCCN3)cc2)cc1)Nc1ccc(C2=NCCN2)cc1 [GW 4869 (hydrochloride hydrate)]
scaled lipid accumulation score [1]: 0.115

CCCCC[C@H](O)/C=C/[C@H]1[C@H](O)CC(=O)[C@@H]1C/C=C/CCCC(=O)Oc1ccc(NC(C)=O)cc1 [Prostaglandin E2 p-acetamidophenyl ester]
scaled lipid accumulation score [1]: ≤ 0

C[C@@H](O)CCC[C@H](O)/C=C/C1=C(C/C=C\CCCC(=O)O)C(=O)CC1 [19(R)-hydroxy Prostaglandin B2]
scaled lipid accumulation score [1]: ≤ 0

Fc1ccc([C@@H]2CCNC[C@H]2COc2ccc3c(c2)OCO3)cc1.O=C(O)/C=C\C(=O)O [Paroxetine maleate]
scaled lipid accumulation score [3]: 1.14 (active)

Fc1ccc([C@@H]2CCNC[C@H]2COc2ccc3c(c2)OCO3)cc1.O=C(O)/C=C\C(=O)O [Paroxetine]
scaled lipid accumulation score [3]: 1.02 (active)

CN1CCC(c2c(O)cc(O)c3c(=O)cc(-c4ccccc4Cl)oc23)C1CO (stereo not given) [Riviciclib]
scaled lipid accumulation score [4]: 0.019
scaled lipid accumulation score [5]: 0.272
scaled lipid accumulation score [6]: ≤ -0.001
scaled lipid accumulation score [3]: 0.002

COC(=O)/C=C/c1cc(O)ccc1O [Methyl 2,5-dihydroxycinnamate]
scaled lipid accumulation score [3]: 0.182

Reference: the supplement of paper PMC9135407
